# Screening data as filed in PubChem BioAssay.
# A selection: hits, their analogues and other compounds. The true share with any hit is near 1.6%.
# eIF4E 4G PPI: inhibitors of eIF4E and eIF4G interaction in translation initiation | AID 782 | inhibition, % at 21.7 µM | P63073+Q04637 | 0.37% of 220,000 active | TR-FRET eIF4E-eIF4GI(517-606) binding, 2 h;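 active = inhibition above about 30%, limit read from the data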;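 also: 0% = full FRET control wells and 100% = background wells lacking eIF4GI fragment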
# Target sequence (P63073 whole entry, looked up, the tested form may be a part): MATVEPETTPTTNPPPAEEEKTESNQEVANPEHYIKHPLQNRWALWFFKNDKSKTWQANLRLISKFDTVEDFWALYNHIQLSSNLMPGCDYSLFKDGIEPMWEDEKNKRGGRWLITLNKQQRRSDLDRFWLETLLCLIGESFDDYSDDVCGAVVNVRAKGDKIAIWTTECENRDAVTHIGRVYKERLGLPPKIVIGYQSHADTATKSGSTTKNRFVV
# Target sequence (Q04637 whole entry, looked up, the tested form may be a part): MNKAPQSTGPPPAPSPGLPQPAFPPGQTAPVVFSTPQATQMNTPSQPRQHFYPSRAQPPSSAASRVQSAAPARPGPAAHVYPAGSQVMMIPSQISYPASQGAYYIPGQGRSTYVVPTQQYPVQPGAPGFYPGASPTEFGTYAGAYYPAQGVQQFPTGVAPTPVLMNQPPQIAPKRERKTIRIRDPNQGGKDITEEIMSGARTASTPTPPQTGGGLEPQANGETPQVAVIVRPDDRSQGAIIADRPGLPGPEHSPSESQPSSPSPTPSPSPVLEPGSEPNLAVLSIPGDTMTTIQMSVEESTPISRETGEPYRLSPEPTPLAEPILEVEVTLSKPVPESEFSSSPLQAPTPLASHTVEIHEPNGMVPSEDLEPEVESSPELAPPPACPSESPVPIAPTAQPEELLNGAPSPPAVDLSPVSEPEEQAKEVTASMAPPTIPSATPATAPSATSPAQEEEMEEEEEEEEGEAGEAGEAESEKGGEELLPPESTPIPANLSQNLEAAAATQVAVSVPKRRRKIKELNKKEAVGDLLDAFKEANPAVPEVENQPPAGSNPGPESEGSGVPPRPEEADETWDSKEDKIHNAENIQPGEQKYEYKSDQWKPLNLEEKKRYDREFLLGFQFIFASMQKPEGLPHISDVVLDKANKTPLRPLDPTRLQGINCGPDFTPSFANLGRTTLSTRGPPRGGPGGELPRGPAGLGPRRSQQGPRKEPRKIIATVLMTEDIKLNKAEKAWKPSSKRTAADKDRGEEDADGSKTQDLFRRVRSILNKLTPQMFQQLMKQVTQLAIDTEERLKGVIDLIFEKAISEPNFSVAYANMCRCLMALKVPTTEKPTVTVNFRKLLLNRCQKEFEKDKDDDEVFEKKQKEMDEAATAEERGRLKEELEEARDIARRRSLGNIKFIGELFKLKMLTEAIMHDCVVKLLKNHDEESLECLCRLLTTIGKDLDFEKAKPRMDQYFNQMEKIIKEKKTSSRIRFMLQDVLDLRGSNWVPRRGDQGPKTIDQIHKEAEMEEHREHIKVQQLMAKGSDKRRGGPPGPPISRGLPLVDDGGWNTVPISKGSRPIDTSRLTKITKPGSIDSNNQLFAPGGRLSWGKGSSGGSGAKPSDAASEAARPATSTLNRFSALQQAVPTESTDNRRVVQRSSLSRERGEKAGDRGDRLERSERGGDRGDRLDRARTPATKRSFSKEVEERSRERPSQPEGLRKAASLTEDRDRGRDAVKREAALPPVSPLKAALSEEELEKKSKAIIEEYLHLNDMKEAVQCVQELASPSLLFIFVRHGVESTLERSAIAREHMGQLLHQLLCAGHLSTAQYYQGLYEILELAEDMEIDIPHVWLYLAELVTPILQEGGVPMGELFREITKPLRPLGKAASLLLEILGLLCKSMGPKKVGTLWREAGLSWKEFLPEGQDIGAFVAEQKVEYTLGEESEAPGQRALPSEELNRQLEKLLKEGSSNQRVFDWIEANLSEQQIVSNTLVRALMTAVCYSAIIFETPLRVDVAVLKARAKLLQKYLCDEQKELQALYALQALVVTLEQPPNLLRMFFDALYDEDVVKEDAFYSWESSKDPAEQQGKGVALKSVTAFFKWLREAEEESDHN
# PERK inh: blocks human PERK kinase | Q9NZJ5 | CHO PERK-DD fusion, SEAP luminescence translation reporter | inhibition, % at 5.6 µM | 0.17% of 220,000 active | AID 1416;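 active = inhibition above the mean inhibition of all tested compounds plus 3 SD, set separately per screening campaign, cut at about 2.9% in these data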;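 also: PERK kinase domain activated by AP20187 dimerizer at 100 nM; 0% = DMSO with dimerizer and 100% = rapamycin at 8.4 µM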
# PABP polyA inh: PABP-poly(A) binding inhibition. PABP-poly(A) RNA binding, fluorescence polarization. calls only at 35 µM. P11940. 1% of 290,000 active;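 also: calls also rest on retests at 20 µM and on dose response follow-up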
# MLLE-PAM2 inh: blocks PAM2 peptide binding to the PABP1 MLLE domain; P11940; GST-MLLE / FITC-PAM2 fluorescence polarization; inhibition, % at 20 µM; 0.36% of 360,000 active; AID 588489; in the data active = inhibition above about 35%, passing the limit was not always enough;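 also: plate controls were DMSO wells with GST-MLLE for no effect and wells lacking GST-MLLE protein for full effect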
# eIF4H inh: inhibitors of RNA binding by human eIF4H | eIF4H fluorescence polarization binding assay | 0.94% of 290,000 active | Q15056 | AID 2012 | inhibition, % at 35 µM;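 also: calls also rest on retests at 20 µM and on dose response follow-up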
# Starred values were filed as active, the others as inactive; i = inactive; ? = inconclusive; nt = not tested or not shown; + = active, no number. Unless noted, no rule for the calls is given here.
SMILES,eIF4E 4G PPI,PERK inh,PABP polyA inh,MLLE-PAM2 inh,eIF4H inh
Nc1nc(-c2cc(O)ccc2[N+](=O)[O-])cc(-c2ccccc2)c1[N+](=O)[O-],nt,nt,+,-17,98*
CN(C1CCCCC1)S(=O)(=O)c1ccc(NC(=S)NC(=O)c2cccs2)cc1,-4,-1,i,43*,-6
Cc1nn(CCCC(=O)Nc2sc3c(c2C#N)CCC3)c(C)c1[N+](=O)[O-],-9,-2,i,26,1
CC(=O)C1=C(O)C(=O)N(c2ccc(F)cc2)C1c1ccc(C)cc1 (centres undefined),nt,nt,i,3,5
Cc1cc2cc(CNC(=O)Cc3cccs3)ccc2n1C,-20,nt,i,39*,40
O=[N+]([O-])c1c(NCc2ccco2)ccc2nonc12,0,1,+,9,123*
CC(=O)Oc1ccc2c(c1)OC(c1ccccc1)CC21CC(C)(C)NC(=S)N1 (centres undefined),39*,0,i,-123,3
O=C(/C=C/c1ccco1)Nc1nc(-c2ccccc2)cs1,-1,0,i,-6,53
O=C(NC1CCN(S(=O)(=O)c2ccc(F)cc2)CC1)c1cccnc1,nt,nt,i,-2,-7
O=C(CCN1CCN(c2ccccc2)CC1)N/N=C/c1ccc(O)c(O)c1O,14,1,+,19,95
O=C(CNC(=O)c1ccccc1)NCCc1nc2ccccc2[nH]1,-1,1,i,-11,-3
CC(C)Cc1cc(C(=O)NCc2cccnc2)no1,-2,1,i,1,1
CNC(=S)SCCOc1ccccc1,-5,1,i,36*,-19
N#C/C(=C\c1c(N2CCN(Cc3ccccc3)CC2)nc2ccccn2c1=O)S(=O)(=O)c1ccccc1,nt,nt,+,-12,?
COc1cc(N)c(Cl)cc1C(=O)OCC(=O)N1c2ccccc2NC(=O)C1(C)C,nt,nt,nt,1,nt
CCOC(=O)c1ccc(N=c2ssnc2Cl)cc1,39*,0,i,19,1
O=c1c2ccccc2nc2ccc(NCc3ccco3)nn12,8,0,+,81,43
CCCn1c(C)cc(-c2csc(N)n2)c1C,-2,0,i,22,122*
CCCc1ccc(OCc2ccccc2)c2c(=O)cc(C(=O)OCC)oc12,11,3.1*,i,0,1
Cc1cc2ccccc2n1CCNC(=O)c1cccs1,6,1,+,14,42*
CSc1nc(N(CCO)CCO)c2sc3nc(-c4ccco4)c4c(c3c2n1)CCC4,9,1,+,31,89*
O=C(O)CCCCC1CCSS1 (centres undefined),72*,1,i,28,94
CN(C)CC(c1ccccc1)c1ccccc1,1,4.3*,i,8,-3
O=C1S/C(=C/c2ccc(N3CCOCC3)o2)C(=O)N1Cc1ccc(F)cc1,-13,1,i,-66,8
Cc1noc(C)c1CSCC(=O)OCC(=O)Nc1sccc1C#N,-12,0,+,0,58*
SMILES,eIF4E 4G PPI,PERK inh,PABP polyA inh,MLLE-PAM2 inh,eIF4H inh
COc1ccc(NC(=O)c2ccco2)cc1NC(=O)c1ccco1,4,0,i,7,2
CCOc1ccc(NC(=S)Nc2ccccc2C2(C)CC2)cc1,0,0,i,28,-6
CCc1ccc(OS(=O)(=O)c2cn(C)c(=O)n(C)c2=O)cc1,4,0,i,41*,-5
O=C(CSc1nnc(-c2ccco2)c(-c2ccco2)n1)c1ccccc1,11,0,+,22,110*
CC1CCC(NC(=O)CCS(=O)(=O)c2ccc3c(c2)NC(=O)CS3)CC1 (centres undefined),nt,nt,i,4,2
COc1ccc(N2CCN(c3nc(=S)n(-c4ccccc4)c(C)c3C(C)=O)CC2)cc1,-5,0,+,-14,68*
Cc1cc(NC(=O)CSC2=NCCS2)no1,2,1,i,44*,-12
O=C(CN1C(=O)/C(=C/c2ccccc2Cl)SC1=S)NC1CCS(=O)(=O)C1 (centres undefined),nt,nt,i,39*,-3
Cc1c(C)c(C)c(CO/N=C/c2cccs2)c(C)c1C,4,0,i,10,-12
CCOc1[nH]c(/N=C/c2ccco2)c(C#N)c1C#N,6,1,+,19,100*
COc1ccc(NC(=O)Cn2cnc3sc(C)c(S(=O)(=O)N4CCOCC4)c3c2=O)c(OC)c1,1,2,i,0,-12
CCN(C(=O)C1CC1)C1CCS(=O)(=O)C1 (centres undefined),nt,nt,nt,9,nt
N#CC(C(=O)NCCc1ccccc1)c1nc2ccccc2nc1N1CCCCC1 (centres undefined),6,1,i,-79,36
COc1ccc(S(=O)(=O)C(C#N)c2nc3ccccc3nc2N2CCC(C)CC2)cc1 (centres undefined),nt,nt,+,nt,64*
CCCc1nc2c(=O)n(C)c(=O)[nH]c2n1C,4,2,+,4,53*
Cc1ccc(C(=O)Nc2ccc(Cl)cc2C)c(Cl)c1,1,1,i,0,-10
O=S(=O)(c1ccc(NC(=S)Nc2ccc3c(c2)OCO3)cc1)N1CCOCC1,-27,-1,+,22,94*
Cc1ccc(C)c(NC(=O)CCNS(=O)(=O)c2ccc3[nH]c(=O)oc3c2)c1,nt,nt,i,-16,73*
Cc1ccc(C2(C(F)(F)F)NC(=O)N3CCN=C3S2)cc1 (centres undefined),-1,2.9*,i,-3,4
O=C(/C=C/c1ccccc1)Nc1scc(-c2ccccc2)c1C(=O)O,6,2,i,-6,-2
COC(=O)c1cc(O)cc(OC)c1C(=O)c1c(O)cc(C)cc1O,-16,nt,i,6,13
O=C(Cn1cnc([N+](=O)[O-])n1)N/N=C/c1ccccc1O,4,3.4*,i,3,3
Cc1cc2cc(CNC(=S)Nc3ccc(OC(F)F)cc3)ccc2n1C,0,0,+,39*,75*
CN(C)[C@@H]1C(=O)C(C(=O)NCN2CCCC2)=C(O)[C@@]2(O)C(=O)C3=C(O)c4c(O)cccc4[C@@](C)(O)C3CC12 (some centres undefined),64*,2,i,nt,96
O=S(=O)(c1ccc(N2CCOCC2)c(Cl)c1)N1CCOCC1,nt,nt,i,1,-4
Cc1ccc(/C=N/NC(=O)c2cc(-c3ccncc3)nc3ccccc23)o1,nt,nt,i,3,10
CS(=O)(=O)N(CC(=O)O)Cc1cccc(CN(CC(=O)O)S(C)(=O)=O)c1,nt,nt,i,8,-10
Cc1cc(C)cc(NC(=S)Nc2ccc(Cl)c(Cl)c2)c1,3,0,i,43*,-3
O=C(NC(=S)Nc1ccccc1O)c1cccnc1,nt,nt,i,32,4
O=C1COc2ccc(C(=O)COC(=O)Cc3ccc(F)cc3)cc2N1,nt,nt,nt,-8,nt
